D2 ag-1 = Beta-Arrestin HTS for Positive Allosteric Modulators of the Human D2 Dopamine Receptor: Agonists. D(2) dopamine receptor (Homo sapiens), P14416. DiscoveRx PathHunter D2 beta-arrestin, luminescence, 90 min; 100% = 57 uM dopamine signal. activation, % (concentration not given with the values). hit rate 0.084% among 360,000; in the data active = activation above about 40%; inconclusive = between about 15% and that limit
Target sequence (P14416 whole entry, looked up): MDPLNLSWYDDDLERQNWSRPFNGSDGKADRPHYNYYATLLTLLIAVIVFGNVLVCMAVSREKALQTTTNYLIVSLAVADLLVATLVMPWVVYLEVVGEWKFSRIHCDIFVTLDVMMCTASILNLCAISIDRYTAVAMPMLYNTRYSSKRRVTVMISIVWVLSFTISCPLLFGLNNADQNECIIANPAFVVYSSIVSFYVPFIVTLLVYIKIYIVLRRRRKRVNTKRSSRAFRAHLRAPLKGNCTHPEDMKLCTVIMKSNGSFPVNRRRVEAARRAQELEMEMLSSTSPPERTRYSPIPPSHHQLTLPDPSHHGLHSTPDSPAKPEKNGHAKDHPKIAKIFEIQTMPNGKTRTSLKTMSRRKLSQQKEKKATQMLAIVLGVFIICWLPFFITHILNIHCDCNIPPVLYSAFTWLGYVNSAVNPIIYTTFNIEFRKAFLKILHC
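Agonist mode: compounds alone added to overnight-plated D2 PathHunter cells for 90 min at 37 C, with 57 uM final dopamine (EC100) defining full response. Beta-arrestin recruitment detected by chemiluminescent reagent, read after 1 h at ambient temperature.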
D2 PAM-1 = HTS Assay for Positive Allosteric Modulators of the Human D2 Dopamine Receptor: Primary Screen for Potentiators; AID 485347, 2010; HEK293 T-REx D2, calcium flux, EC20 dopamine potentiation; potentiation, % at 10 µM; D(2) dopamine receptor (Homo sapiens), P14416; hit rate 0.34% among 340,000;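 active = potentiation over 3 SD above the plate norm, cut at about 30% in these data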; note: 0% is about no effect
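Cells plated with tetracycline inducer and held overnight at 30 C; calcium dye loaded 30–90 min at room temperature; baseline taken, compound added and read 180 s; EC20 dopamine then added and read 180 s.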
D2 ag-2 = HTS Assay for Allosteric Agonists of the Human D2 Dopamine Receptor: Primary Screen for Agonists; HEK293 T-REx D2 cells, calcium flux agonist mode; activation, % at 2 µM; hit rate 0.53% among 340,000; AID 485358, 2010;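 active = activation over 3 SD above normal in the single-dose calcium agonist read, cut at about 30% in these data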; note: 0% is about no effect
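Tetracycline-induced HEK293 Trex cells with D2 receptor force-coupled to calcium signaling, plated overnight at 30 C and loaded with no-wash calcium dye. Calcium flux read kinetically for 180 s after compound addition; responses flag agonists.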
D2 antagonist = HTS Assay for Allosteric Antagonists of the Human D2 Dopamine Receptor: Primary Screen for Antagonists; HEK293 TREx D2 cells, calcium flux, dopamine EC80; inhibition, % at 10 µM; hit rate 2% among 340,000; in the data active = inhibition above about 30%; inactive = below that, where a call was filed; note: 0% is about no effect
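Calcium flux kinetic readout in an inducible HEK293 TREx D2 line plated overnight at 30 C. After 180 s compound exposure, an EC80 dopamine challenge follows with another 180 s kinetic read to detect antagonism.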
D2 PAM-2 = Beta-Arrestin HTS for Positive Allosteric Modulators of the Human D2 Dopamine Receptor: Potentiators; D(2) dopamine receptor (Homo sapiens), P14416; DiscoveRx D2 beta-arrestin cells, luminescence, 90 min; 100% = 57 uM dopamine signal; potentiation, % (test concentration not listed); hit rate 0.23% among 360,000; AID 624464, 2012; in the data active = potentiation above about 50%; inconclusive = mostly about 30% to 49%
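PathHunter beta-arrestin assay in DiscoveRx D2 cells. Compounds were added with an EC20 of dopamine (50 nM final) for 90 min at 37 deg C. Luminescence was read 1 h after detection reagent, with 57 uM dopamine as the EC100 control.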
The depositor's hits bear a star; ? = inconclusive; nt = no result given. This is a sample that favours compounds with a hit; in the whole collection about 2.4% have one here.

SMILES	D2 ag-1	D2 PAM-1	D2 ag-2	D2 antagonist	D2 PAM-2
Cc1cc(Oc2ccc(C#N)cc2)nc(NCc2ccccc2)n1	-0.8	28.4	1.1	42.4*	-5.2
O=C(O)Cn1ncn(-c2ccc(OC(F)(F)F)cc2)c1=O	5.2	-6.4	0.6	8.8	-2.3
C=CCC1(O)C(=O)N2C(=C1C(=O)N1CCOCC1)c1ccccc1CC2(C)C (stereo not drawn)	-2.1	-6.7	0.6	44.8*	-6.1
CN(C)S(=O)(=O)c1ccc(NC=C(C#N)C#N)cc1	0.3	-14.5	-0.4	2.4	-4.0
CC(C)(C)c1ccc2c(c1)OC(C(=O)N/N=C\c1ccccn1)CO2 (stereo not drawn)	1.5	21.1	0.6	13.1	0.0
COCCn1c(SCC(=O)c2c(N)n(C3CC3)c(=O)[nH]c2=O)nnc1-c1ccc(Cl)cc1	40.4*	-0.7	-0.1	10.9	-4.3
Nc1ncc(S(=O)(=O)N2CCN(c3ccccc3)CC2)cn1	nt	-4.4	nt	nt	nt
O=C1CC(N2CCOCC2)C(=O)N1Cc1ccc(N2CCCC2=O)cc1 (stereo not drawn)	0.5	-2.8	1.0	17.5	-2.2
COc1ccccc1-c1c(C)[nH]n2c(=O)c(Cc3ccccc3)c(C)nc12	0.4	-22.4	-0.1	53.7*	-17.4
Cc1ccccc1C(=O)O/N=C/c1c(N2CCOCC2)n(C)c2ccccc12	?	-5.9	0.8	-6.4	179.6*
COc1cccc(C2CNC3(CCCC(C)C3)c3[nH]c4ccccc4c32)c1OC (stereo not drawn)	-6.0	-25.4	1.6	-7.9	-17.1
Cc1ccc(SCC(=O)Nc2ccc(N3CCN(C)CC3)c(F)c2)c(C)c1	0.4	-17.2	5.4	3.3	57.4*
COc1cc(C=CC(=O)N2CCN(CC(=O)N3CCCC3)CC2)cc(OC)c1OC	-4.7	nt	nt	nt	-17.0
CCCCc1nc(NCCO)c(C#N)c2c1CCCC2	-4.8	-4.0	2.1	48.2*	-11.7
O=C(COc1ccc(Cl)cc1Cl)NC(=O)NC1CCCC1	0.6	-3.6	-0.9	4.5	-10.1
CC(C)NC(=O)c1ccc(C2SCC(=O)N2Cc2ccccc2)cc1 (stereo not drawn)	2.2	8.3	0.0	50.3*	0.4
Cc1onc(-c2ccccc2)c1C(=O)Nc1nnc(COc2ccc(Cl)cc2)s1	0.4	nt	1.2	38.9*	?
CC(=O)NC12CC3CC(C1)CC(C(=O)Nc1ccc(C)c(S(=O)(=O)N4CCCCCC4)c1)(C3)C2	3.2	nt	nt	nt	-12.3
COc1cc(CNCCN2CCOCC2)ccc1OCc1cccc(Cl)c1	-1.1	1.4	-0.5	42.3*	-11.0
CCOC(=O)c1c(C)[nH]c(C(=O)Cn2nnc(-c3ccccc3Cl)n2)c1C	5.0	0.9	0.2	21.0	-4.5
O=C(O)c1ccccc1SCC(=O)N1c2ccccc2Sc2ccccc21	?	-4.4	-1.2	-6.3	61.6*
O=C1C(=O)c2c(ccc3ccccc23)-c2ccccc21	?	nt	nt	nt	58.8*
CCOC(=O)/C=c1\s/c(=C\c2ccc3c(c2)OCCO3)c(=O)n1CC(=O)NCC1CCCO1 (stereo not drawn)	-1.6	-3.9	0.2	55.0*	-7.8
O=C(CNC(=O)c1ccco1)OCc1c(F)cccc1Cl	-0.2	41.4*	0.2	-25.6	-1.0
O=C(COC(=O)CCc1c[nH]c(=O)[nH]1)Nc1cccc(Cl)c1	-2.6	2.9	2.1	35.0*	-6.1
CSC1=NSC2=NC(=O)/C(=C/c3coc4ccc(O)cc4c3=O)C(=N)N12	6.6	1.1	48.4*	-5.0	27.7
COc1cc(C(=O)NNC(=O)C2CSC3(C)CCC(=O)N23)cc(OC)c1OC (stereo not drawn)	-1.1	8.7	-1.0	40.6*	-0.9
COc1ccc(S(=O)(=O)NCC(c2ccc(N(C)C)cc2)N2CCc3ccccc32)cc1F (stereo not drawn)	nt	5.1	0.9	nt	nt
